Screens: PubChem BioAssay, several laboratories
PG9 binder: PG9 antibody binding by small molecule; TR-FRET gp120-PG9 antibody binding; inhibition, % at 6.7 µM; 360,000 compounds, 0.43% hits; AID 624416; in the data active = inhibition above about 8.5%
PP5 inh: PP5 (human) phosphatase inhibition; P53041; purified PP5c, OMFP substrate fluorescence; inhibition, % at 6.7 µM; 320,000 compounds, 0.18% hits;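 active = inhibition above the campaign's mean inhibition across all tested compounds plus 3 SD, cut at about 9.5% in these data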;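 note: 0% = DMSO only and 100% = 100 µM cantharidin control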
PP1 counter: blocks human PP1-alpha phosphatase, a PP5 counter-screen; P62136; purified PP1alpha, OMFP fluorescence; inhibition, % at 6.7 µM; 320,000 compounds, 0.9% hits;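 active = inhibition above the mean inhibition of all tested compounds plus 3 SD, computed separately for each screening campaign, cut at about 15% in these data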
GASC-1 inh: inhibitors of human GASC-1 (JMJD2C) demethylase. Q9H3R0. GST-JMJD2C(1-420) H3K9me3 demethylation, DELFIA europium. inhibition, % at 2.35 µM. 330,000 compounds, 0.069% hits;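 active = more than half of a compound's replicate wells show inhibition beyond 50%, single wells judged on their own value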;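 note: signal counts dimethyl H3K9 product captured on neutravidin plate; 0% = median of DMSO wells and 100% = 0.3 times that DMSO median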
NR1D1 modulator: modulators of human Rev-erb alpha DNA binding; P20393; Rev-erbα–FITC-DNA binding, fluorescence polarization, 90 min; activity, % at 10 µM; 370,000 compounds, 0.79% hits; AID 1259318;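 active = activity above about 14%, limit read from the data; passing the limit was not always enough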;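 note: 0% = DMSO wells with 35 nM protein and 100% = DMSO wells with 750 nM protein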
Target sequence (P20393 whole entry, looked up): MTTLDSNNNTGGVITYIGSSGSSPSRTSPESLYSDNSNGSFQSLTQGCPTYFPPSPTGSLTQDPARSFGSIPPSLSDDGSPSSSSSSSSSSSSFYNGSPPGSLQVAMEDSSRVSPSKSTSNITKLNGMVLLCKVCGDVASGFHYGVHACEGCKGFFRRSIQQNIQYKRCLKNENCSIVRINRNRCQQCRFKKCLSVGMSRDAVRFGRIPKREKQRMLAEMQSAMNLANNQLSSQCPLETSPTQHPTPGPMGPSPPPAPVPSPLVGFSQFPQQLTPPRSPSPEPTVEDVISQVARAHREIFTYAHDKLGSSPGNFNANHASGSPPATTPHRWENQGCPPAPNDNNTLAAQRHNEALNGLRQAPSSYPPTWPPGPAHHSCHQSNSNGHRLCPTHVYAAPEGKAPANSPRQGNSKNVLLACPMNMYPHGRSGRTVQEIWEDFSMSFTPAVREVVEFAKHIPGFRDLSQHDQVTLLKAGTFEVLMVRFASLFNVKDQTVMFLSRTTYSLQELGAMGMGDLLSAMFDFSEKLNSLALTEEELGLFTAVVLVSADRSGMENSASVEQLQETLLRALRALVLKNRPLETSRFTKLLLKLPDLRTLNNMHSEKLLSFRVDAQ
KLK7 zymogen act: activators of human kallikrein-7 zymogen; P49862; purified proKLK7, EDANS-DABCYL substrate fluorescence; 100% is mature enzyme control, 0% vehicle; activation, % at 7 µM; 370,000 compounds, 0.9% hits; AID 652039;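 active = activation above the mean of all tested compounds plus 3 SD, computed per campaign excluding outliers beyond control limits, cut at about 13% in these data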
The depositor's hits bear a star; / = no result shown. Only some compounds are listed: those with a hit (about 2.8% of all), similar ones and a draw of the others.

SMILES	PG9 binder	PP5 inh	PP1 counter	GASC-1 inh	NR1D1 modulator	KLK7 zymogen act
CNc1cc(OC)c(C(=O)N[C@@H]2CCN(Cc3ccccc3)[C@@H]2C)cc1Cl	/	/	/	/	-1	/
CCOP(=O)(OCC)C(NC(=O)Nc1ccc(Cl)c(Cl)c1)C(N)=O (stereo not drawn)	0	0	17*	7	-3	-1
COC(=O)c1ccc2c(=O)n(CCCCCC(=O)NC3CCCCC3)c(=O)[nH]c2c1	1	/	/	/	0	-1
Cc1cc(N2CCNC[C@@H]2C)ccc1N1CCS(=O)(=O)CC1	-3	/	/	/	-3	0
CCOC(=O)c1cnc2c(C)cccc2c1NCc1ccco1	-1	5	0	3	2	0
COc1cccc(/C=N/NC(=O)c2cc(-c3cccn3C)n[nH]2)c1O	-2	3	16*	-7	1	-8
COC(=O)[C@]12C[C@H](CC(=O)NCc3cccc(C(F)(F)F)c3)C(=O)N(CCc3ccc(OC)c(OC)c3)C1=C[C@H](C(C)C)O[C@@H]2C1CC1	/	/	/	/	2	0
O=C(CSc1nnc(-c2ccc(F)cc2)c2ccccc12)Nc1cccc(Cl)c1	2	-2	16*	12	3	0
OC(c1ccccc1)(c1ccccc1)C1CCN(CCCOc2ccc(C(F)(F)F)cc2)CC1	-3	/	/	/	2	1
O=C(NC1CCCCN(Cc2ccc(Cl)cc2)C1=O)c1ccccc1-c1ccc(Cl)c(Cl)c1 (stereo not drawn)	/	/	/	/	7	0
CCNC(=O)Nc1ccc2c(c1)C(=O)N(C)[C@H]1CC[C@@H](CC(=O)NCCN3CCCC3)O[C@@H]1CO2	/	/	/	/	-2	0
CCOC(=O)C1=C(C(=O)OCC)C2N(Cc3ccc(C#N)cc3)c3ccccc3[C@@]23C[C@@H](C(=O)OC)N(S(=O)(=O)c2ccccc2)C3=N1 (stereo partly drawn)	0	/	/	/	2	-1
O=C1C2N=NN(CC(=O)N3N=C(c4ccccc4)CC3c3ccc([N+](=O)[O-])cc3)C2C(=O)N1c1ccccc1 (stereo not drawn)	0	0	16*	-2	-3	0
COc1ccccc1OCc1nnc(SCC(=O)c2cc(Cl)ccc2OC)o1	2	3	17*	5	1	0
N#C/C(=C\c1ccc(-c2ccccc2[N+](=O)[O-])o1)C(=O)Nc1nc(-c2cccs2)cs1	-1	2	16*	0	-31	0
CCCOc1cc(N)ccc1C(=O)OCCN(CC)CC	0	-2	1	/	-6	1
CCN(CC)C(=O)C1CCCN(C(=O)Nc2ccc3nsnc3c2)C1 (stereo not drawn)	2	5	-4	-17	-8	19*
CCCC(=O)N1CCN(c2ccc(NC(=O)c3sc4ccccc4c3Cl)cc2)CC1	-5	1	16*	3	-13	-1
CC(=O)Nc1sc2c(c1-c1nc3ccccc3s1)CCCNC2	/	/	/	/	8	/
CC(C)C[C@@H](CCCc1ccccc1)CCC(=O)N(c1ccccc1)c1ccccc1	/	/	/	/	7	0
CC(C)(C)c1ccc(C(=O)NNc2cc(N3CCCCC3)nc(N3CCCCC3)n2)cc1	-2	5	4	-8	2	0
COc1ccc(CN2C(=O)C(CC(C)C)Nc3ncnc(N4CCCCC4)c32)cc1 (stereo not drawn)	0	3	16*	2	-5	-1
COc1ccc(C2Nc3ccccc3C(=O)N2c2ccc(C)cc2)cc1Cn1nnc2ccccc21 (stereo not drawn)	-2	1	6	1	-9	0
